Screening data as filed in PubChem BioAssay.
Pf growth 48h – inhibits P. falciparum growth in the first generation, 48 h | P. falciparum luciferase growth in erythrocytes, 48 h | Potency, µM (series often up to 28.7 µM), without a hit: at the top dose activity change, negative = inhibition, hits mostly inhibitors | 5.9% of 310,000 active; also: potency is read from the fitted curve at half-maximal effect; % is scaled to controls: 0 for no effect and ±100 for the full control effect
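Parasite viability was followed by luminescence of a genomically integrated firefly luciferase. Cultures held 0.1% parasitemia at 2% hematocrit (final), incubated under 5% CO2 at 37 C.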
Sm TGR inh – blocks Schistosoma mansoni thioredoxin glutathione reductase. 3% of 360,000 active. purified TGR, DTNB reduction, TNB absorbance 405 nm. Potency, µM (doses to about 114 µM), for the others: at the top dose activity change, negative = inhibition, hits mostly inhibitors; also: potency is read from the fitted curve at half-maximal effect; % is scaled to controls: 0 for no effect and ±100 for the full control effect; nearly all actives have a fitted effect of over 60% in size
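TGR 20 nM + NADPH 100 uM (dispensed conc.), cpd preinc 15 min RT; start with NADPH (500 uM addition) then DTNB (15 mM addition). Kinetic TNB absorbance, 405 nm filter. Four-parameter Hill fit across titration.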
Cycloheximide cs – counter-screen hit for Shiga toxin inhibitors, cycloheximide; 12% of 300,000 active; max response, %; cell reporter, cycloheximide protein synthesis inhibition counterscreen; AID 2314; in the data active = max response mostly above about 13%, no sharp cut-off; inactive = mostly below about 14%; also: read at 38.3 µM for the half of the compounds with a filed dose; 0% is about no effect
NS1 function inh – blocks influenza NS1 protein function; Potency, µM (highest dose often 46.1 µM), for inactives: at the top dose activity, positive = more growth; AID 2326; 0.4% of 270,000 active; calls by dose curve; also: potency is read from the fitted curve at half-maximal effect; actives are rising curves; nearly all actives have a fitted effect of over 50% in size
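Compounds were scored for reversing the slow growth caused by influenza A NS1 in S. cerevisiae, measured by optical density at 600 nm. Assay medium contained 2% galactose at pH 6.0; NS1-free yeast of the same strain were the positive control.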
Shiga inhibitor – blocks Shiga toxin action in Vero cells. inhibition, % at 38.7 µM. AID 2315. Vero cells, Shiga toxin protein synthesis inhibition reporter. 9.2% of 290,000 active; in the data active = inhibition mostly above about 28%, no sharp cut-off; inactive = mostly below about 43%; also: 0% is about no effect
Pf growth 96h – P. falciparum growth inhibition at 96 hour, primary screen for plastid delayed-death inhibitors. AID 504834. 6.9% of 320,000 active. P. falciparum luciferase reporter growth, 96 h. Potency, µM (doses to about 28.7 µM), without a hit: at the highest dose activity change, negative = inhibition, most hits filed as inhibitors; also: potency is read from the fitted curve at half-maximal effect; % is scaled to controls: 0 for no effect and ±100 for the full control effect
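Plates of compound plus infected erythrocytes (2% hematocrit, 0.05% parasitemia final) incubate 96 hours, 37 C, 5% CO2. Detection reagent added; reduced luminescence from the parasites' luciferase reporter flags inhibition.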
Active calls of the source: *; [ ] = another dose, or the depositor's remark. The list is not random: actives were taken first. Their share in the collection is about 21%. Unless noted, calls follow the shape of the dose curve; as a rule, active = well fitted curve in the direction sought with a large enough effect; inconclusive = small, poorly fitted or top-dose-only effect, or another doubt; inactive = no such curve, though single readings can be large; an effect the other way counts as inactive or inconclusive.

For O=C(Cc1ccccc1)NCc1ccccn1 the results were Pf growth 48h 59.2%, Sm TGR inh 0.0%, Cycloheximide cs 6.5, NS1 function inh 3.4%, Shiga inhibitor 12.9 and Pf growth 96h -22.4%.
For CC12CN3CC(C)(CN(C1)C3c1ccc(F)cc1)C2 (configuration not stated) the results were Pf growth 48h 11.6%, Sm TGR inh 0.7%, Cycloheximide cs -1.6, Shiga inhibitor 5.5 and Pf growth 96h -2.9%.
For Cc1cccc(-c2nnc(SCC(=O)Nc3nc4c(s3)CCCC4)n2C)c1 the results were Pf growth 48h inconclusive, Sm TGR inh -19.5%, Cycloheximide cs -0.3, NS1 function inh -2.6%, Shiga inhibitor -3.3 and Pf growth 96h 16.5%.
Screening O=C(/C=C/Nc1ccccc1Oc1ccccc1)c1ccco1 returned Pf growth 48h 10.4µM*, Sm TGR inh -27.0%, Cycloheximide cs 51.5*, NS1 function inh -6.2%, Shiga inhibitor 119.0* and Pf growth 96h inconclusive.
`Oc1ccccc1/C=N/c1c(-c2ccco2)nc2ccccn12` gave Pf growth 48h -21.9%, Sm TGR inh 50.1µM*, Cycloheximide cs 6.0, NS1 function inh -41.6% and Shiga inhibitor -10.1.
CCCCCSc1nnc2c(n1)OC(CC)Nc1ccc(Br)cc1-2 (configuration not stated) was read as Sm TGR inh -1.7%.
For CCC(C)NC(=S)Nc1ccc(F)cc1 (configuration not stated) the results were Pf growth 48h 12.0%, Sm TGR inh 3.7%, Cycloheximide cs 0.7, NS1 function inh 2.3%, Shiga inhibitor 25.7 and Pf growth 96h -4.1%.
Screening CCOC(=O)NCc1ccc2[nH]c(C)cc2c1 returned Pf growth 48h 7.1%, Sm TGR inh inconclusive, Cycloheximide cs 18.0*, NS1 function inh 25.8%, Shiga inhibitor 23.8* and Pf growth 96h 37.1%.
Screening Cc1nn(-c2ccc(F)cc2)c2nc(N)c(C#N)c(-c3ccc(O)c(O)c3)c12 returned Pf growth 48h 10.4µM*, Sm TGR inh -12.6%, Cycloheximide cs 6.1, NS1 function inh 3.6%, Shiga inhibitor -20.9 and Pf growth 96h 10.4µM*.
CCCC(=O)N1c2nc(C(C)C)nn2C2(CCCCC2)[C@@H]2CCCC[C@@H]21 was read as Sm TGR inh -4.4%.
Screening Cc1c(OCC(=O)NCC(O)c2ccccc2)ccc2c3c(c(=O)oc12)CCCC3 (configuration not stated) returned Pf growth 48h 0.0%, Sm TGR inh 0.0%, Cycloheximide cs -7.2, NS1 function inh 9.4%, Shiga inhibitor -8.4 and Pf growth 96h inconclusive.
Screening CCn1ncc(C2=NOC(C(=O)Nc3cnn(C45CC6CC(CC(C6)C4)C5)c3)C2)c1C (configuration not stated) returned Pf growth 48h 5.86µM*, Sm TGR inh 23.4%, Cycloheximide cs -2.3, NS1 function inh 7.8%, Shiga inhibitor -7.4 and Pf growth 96h 0.0%.
c1ccc(CCNc2nc(-c3ccccn3)cs2)cc1 was read as Pf growth 48h inconclusive, Cycloheximide cs 40.4*, NS1 function inh -52.8%, Shiga inhibitor 86.5* and Pf growth 96h 43.7%.
Screening O=C(c1cccc(Br)c1)c1cn(-c2ccccc2)nc1C(=O)c1ccccc1 returned Pf growth 48h 4.65µM*, Sm TGR inh 0.2%, Cycloheximide cs 4.8, NS1 function inh 3.0%, Shiga inhibitor 28.9 and Pf growth 96h inconclusive.
Screening O=C(Cn1nnc2ccccc21)c1ccc(Br)cc1 returned Pf growth 48h 42.7%, Sm TGR inh 7.7%, Cycloheximide cs 35.2*, NS1 function inh -1.5%, Shiga inhibitor 47.7* and Pf growth 96h 48.5%.
